Only some compounds are listed: those with a hit (about 5.8% of all), similar ones and a draw of the others.
uPA surface inh: inhibitors of cell surface uPA generation. cell surface uPA generation assay, qHTS. Potency, µM (doses to about 38.3 µM), without a hit: top-dose activity change, negative = inhibition, hits mostly inhibitors. 330,000 compounds, 0.31% hits; active means well fitted inhibition curve with a large enough effect; inconclusive means small, poorly fitted or top-dose-only effect; inactive means no such curve, though single readings can be large or run the other way; tested in mouse RAW 264.7 cells; further: potency means the concentration at half of the fitted maximal effect; on the % scale 0 is the no-effect control and ±100 the full control effect; nearly all actives have a fitted effect of over 55% in size
TRPV1 PAM: enhances activation of the human vanilloid receptor TRPV1. Q8NER1. TRPV1-expressing cells, Fluo-8 calcium influx, capsaicin EC20 potentiation. potentiation, % at 8.33 µM. 320,000 compounds, 0.02% hits; in the data active means potentiation above about 80%; inconclusive means between about 30% and that limit; further: 0% is about no effect
Target sequence (Q8NER1 whole entry, looked up): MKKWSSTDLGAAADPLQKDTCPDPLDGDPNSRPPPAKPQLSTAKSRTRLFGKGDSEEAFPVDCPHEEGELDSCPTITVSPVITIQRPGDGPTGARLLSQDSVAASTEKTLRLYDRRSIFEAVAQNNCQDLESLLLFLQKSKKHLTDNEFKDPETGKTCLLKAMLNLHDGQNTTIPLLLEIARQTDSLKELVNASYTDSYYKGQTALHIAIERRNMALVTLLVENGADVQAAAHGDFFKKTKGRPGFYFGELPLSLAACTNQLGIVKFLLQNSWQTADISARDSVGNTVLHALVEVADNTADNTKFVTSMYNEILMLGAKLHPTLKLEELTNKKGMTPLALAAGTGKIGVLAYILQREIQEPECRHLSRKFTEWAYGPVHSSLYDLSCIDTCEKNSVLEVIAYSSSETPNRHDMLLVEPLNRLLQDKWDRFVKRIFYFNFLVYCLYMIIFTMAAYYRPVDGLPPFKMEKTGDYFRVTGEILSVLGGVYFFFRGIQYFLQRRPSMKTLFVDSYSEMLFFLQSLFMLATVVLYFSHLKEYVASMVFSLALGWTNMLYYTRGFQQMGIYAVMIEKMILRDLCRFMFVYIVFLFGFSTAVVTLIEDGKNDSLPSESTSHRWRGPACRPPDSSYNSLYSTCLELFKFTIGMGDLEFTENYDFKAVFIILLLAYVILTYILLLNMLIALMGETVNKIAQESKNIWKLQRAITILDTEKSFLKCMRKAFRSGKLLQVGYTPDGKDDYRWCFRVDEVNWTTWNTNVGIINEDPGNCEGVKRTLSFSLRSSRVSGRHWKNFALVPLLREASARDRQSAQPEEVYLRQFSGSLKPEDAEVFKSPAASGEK
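TRPV1-expressing cells were cultured overnight at 35.5C and loaded with Fluo-8 calcium dye for 40 to 90 min at room temperature. After a 10 s baseline, compound was added and calcium influx was read kinetically for 3 min (ex 480/em 520 nm).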
VP16 counter: inhibits Gal4-VP16 luciferase reporter, ROR gamma counter-screen | Drosophila S2 Gal4-VP16 UAS-luciferase, luminescence, 20 h | Potency, µM (series often up to 53.6 µM), inactives show at the highest dose activity, negative = inhibition, hits mostly inhibitors | 310,000 compounds, 3.5% hits | AID 2546;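 further: Gal4-VP16 expression switched on by copper sulfate through the metallothionein promoter; potency means the concentration at half of the fitted maximal effect; on the % scale 0 is the no-effect control and ±100 the full control effect; nearly all actives have a fitted effect of over 50% in size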
RORg inh: blocks mouse ROR gamma transcriptional activity; AID 2551; P51450; Drosophila S2 Gal4-RORgamma UAS-luciferase reporter, 20 h; 310,000 compounds, 5.4% hits; Potency, µM (top dose mostly 53.6 µM), for inactives: at the highest dose activity change, negative = inhibition, most hits filed as inhibitors; further: potency means the concentration at half of the fitted maximal effect; on the % scale 0 is the no-effect control and ±100 the full control effect; nearly all actives have a fitted effect of over 60% in size
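Drosophila Schneider cells stably carrying a metallothionein-driven Gal4 DBD–ROR gamma fusion and a UAS-Photinus luciferase reporter were exposed to compound for 1 hr, then induced with copper sulfate (700 uM final) for 20 hr at ambient temperature before luminescence reading.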
TRPV1 agonist: human TRPV1 agonism; TRPV1-expressing cells, Fluo-8 calcium influx, agonist mode; activation, % at 8.33 µM; 320,000 compounds, 0.19% hits; in the data active means activation above about 80%; inconclusive means between about 30% and that limit; further: 0% is about no effect
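Cells expressing TRPV1 were dye-loaded with Fluo-8 and read kinetically: 10 s baseline, 3 min after compound (agonist portion), then 2 min after EC20 capsaicin (allosteric enhancer portion). Calcium-bound dye fluorescence at 480/520 nm.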
Starred values were filed as active, the others as inactive; ? = inconclusive; . = no result given; ! = not active in a repeat; [ ] = another dose, or the depositor's remark. Unless noted, the call rests on the fitted dose curve; in most records, active means well fitted curve in the direction sought with a large enough effect; inconclusive means small, poorly fitted or top-dose-only effect, or another doubt; inactive means no such curve, though single readings can be large; an effect the other way counts as inactive or inconclusive.

SMILES	uPA surface inh	TRPV1 PAM	VP16 counter	RORg inh	TRPV1 agonist
CC1=NN(C(N)=S)C(=O)C1N=Nc1ccccc1C(=O)O (configuration not stated)	32%	2	-1%	13%[1.91 µM]	-6
O=C(CCCCn1c(=O)[nH]c2ccsc2c1=O)NCc1ccc2c(c1)OCO2	18%	.	5%	10%	.
S=c1[nH]nc(-c2ccccc2)n1/N=C/c1ccc(Cl)cc1	2%	4	?	1.1µM*	14
COc1ccc(C(=O)N/N=C/c2ccc(OC)c(COc3ccc(F)cc3)c2)cc1	21%	5	-10%	-20%	1
CCOc1ccc(/C=N/Nc2nc(=O)[nH]nc2C)cc1OC	16%	6	-1%	13µM*	1
O=C1c2cccc3c(N4CCCCC4)ccc(c23)C(=O)N1c1ccccn1	3%	-8	2%	?	?
CCCN(CCC)Cc1c(C(=O)N/N=C/c2cccs2)nnn1-c1nonc1N	2%	-8	?	13µM*	?
CC(=O)NC(c1cc(Cl)c2ccccc2c1O)C(C)C (configuration not stated)	-24%	-5	.	.	3
CC1CCCN(Cc2c(O)ccc3c(=O)c(-c4nc5ccccc5s4)c(N)oc23)C1 (configuration not stated)	-8%	-11	?	25µM*	15
Cc1n[nH]c(=S)n1Cc1ccccc1	2%	?	9%	-40%	1
CC1=C(C)CS(=O)N(c2ccc(S(N)(=O)=O)cc2)C1 (configuration not stated)	-6%	-11	4.5µM*	3.5µM*	3
COc1ccccc1OCCC(=O)OCC(=O)c1c(N)n(C)c(=O)n(C)c1=O	1%	4	-11%	2%	1
COC(=O)c1ccc(NC(=O)Nc2cccc(F)c2)cc1	-3%	-3	?	?	?
Nc1c(Cl)ncnc1N/N=C/c1ccc2ccccc2n1	7%	3	1µM*	0.4µM*	8
O=C(CC1S/C(=N/N=C/c2cccs2)NC1=O)Nc1ccc(Cl)cc1 (configuration not stated)	-2%	1	?	?	1
CC(C)c1ccc(C(CC(=O)O)N2Cc3ccccc3C2=O)cc1 (configuration not stated)	3%	21	-6%	4%	2
Cc1ccccc1NC(=S)N(Cc1ccccc1)Cc1cccs1	-6%	-1	-9%	10µM*	2
COCCN(C(=S)Nc1cccc(C)c1)C(C)c1cccnc1 (configuration not stated)	2%	1	-4%	11µM*	1
Cc1ccccc1NC(=O)c1ccccn1	3%	.	29%	2%	.
CCC/C=C(\CCC)C(NS(=O)(=O)c1cccs1)c1ccc(C(=O)OC)cc1 (configuration not stated)	.	.	?	41%	.
CCOc1ccc(NC(=S)NC(=O)c2c(Br)cnn2C)c([N+](=O)[O-])c1	-11%	1	-1%	?	1
O=C(CCCCl)NC(=S)Nc1ccc(CN2CCOCC2)cc1	1%	3	3%	-22%	1
COc1ccc(/C=C/C(=O)NC2CC3CCC2C3)cc1 (configuration not stated)	-4%	-3	16%	19%	?
O=C(CSCc1ccccc1F)NCc1ccc(F)cc1	-5%	-17	-14%	16%	?
CC1=NN(C(=O)c2ccc(Cn3cc(Br)c([N+](=O)[O-])n3)o2)C(O)(C(F)(F)F)C1 (configuration not stated)	1%	4	11µM*	4.5µM*	2
SMILES	uPA surface inh	TRPV1 PAM	VP16 counter	RORg inh	TRPV1 agonist
Cc1cc(C)cc(NC(=S)N2CCN(Cc3ccccc3)CC2)c1	-2%	-1	?	7.1µM*	17
O=C(COC(=O)c1ccc(F)c(S(=O)(=O)N2CCOCC2)c1)Nc1ccc2c(c1)OCO2	-6%	18	.	.	1
Cc1cc(C)n(S(=O)(=O)/C=C/c2ccccc2)n1	.	-7	-1%	16µM*	1
CC(=O)Nc1ccc2nc(-c3ccncc3)[nH]c2c1	-3%	3	-6%	-19%	14
NC(=S)N/N=C1\CC(n2nnnc2-c2ccccc2Cl)C2COC1O2 (configuration not stated)	-1%	6	?	11µM*	-3
Oc1ccc(/C=C/c2cc(O)cc(O)c2)cc1	6.3µM*	1	14µM*!	2µM*	1
COCc1cc(/C=N\NC(=O)COc2ccccc2)ccc1OC	9%	10	12%	8%	-1
O=C(CN1CCCCC1)NNc1nc(-c2ccccc2)c2cc(Cl)ccc2n1	.	5	4µM*	5µM*	1
COc1ccccc1Nc1n[nH]c(=S)s1	0%	5	5%	10µM*	-2
Fc1ccccc1/C=N/Nc1nc(-c2ccccn2)nc2ccccc12	.	14	0.5µM*	0.25µM*	4
COc1ccc(OCC(=O)c2c[nH]c3ccccc23)cc1	0%	-4	-3%	-16%	17
O=C(CSc1nc2ccccc2[nH]1)NCC1CCCO1 (configuration not stated)	3%	-10	6%	39%	12
Cc1ccc2c(c1)c1c(n2CC(O)Cn2c(C)nc3ccccc32)CCCC1 (configuration not stated)	4%	18	-24%	1.6µM*	24
Cc1cccc(NC(=S)Nc2ccc(Oc3ccccc3)cc2)n1	1%	15	?	9%	2
CC12CCC(=O)N1C(C(=O)NNC(=O)c1cccc(Cl)c1)CS2 (configuration not stated)	3%	3	.	.	-1
COc1ccc2c(c1)C(=O)[C@H](OC(=O)N[C@H](C)C1CCCCC1)[C@@H](c1ccc(OC)c(Br)c1)O2	.	.	-2%	-12%	.
CC(=O)CCS(=O)(=O)c1ccc(Oc2ccc(S(=O)(=O)CCC(C)=O)cc2)cc1	-13%	2	?	8.9µM*	0
CCc1cc(CNC(=O)C2CCC(=O)N(Cc3ccc(Cl)cc3)C2)on1 (configuration not stated)	5%	-1	3%	9%	-1
CC1=NNC(=O)/C1=C\c1cn(-c2ccccc2)nc1-c1cccs1	?	-4	4.5µM*	?	20
O=C(Nc1ccccc1)c1nc2ccccc2s1	-7%	-2	-26%	-32%	?
CC(C)(C)c1ccc(NC(=S)NCc2cccs2)cc1	-7%	-5	10µM*	7.1µM*	?
CCNC(=S)N/N=C/c1ccc(C(=O)O)cc1	4%	?	-12%	33%	0
Cn1cccc1CNC(=S)Nc1ccccc1Cl	2%	-4	-7%	6.3µM*	20
CCN(CC)CCNC(=O)C(=O)Nc1ccc(C(=O)OC)cc1	-1%	-44	-2%	4%	3
